# Compound activity (PubChem BioAssay)
# Casp1 inh – blocks human caspase-1 allosterically or competitively; P29466; Caspase-1 enzyme, Ac-WEHD-AFC fluorogenic rate; Potency, µM (doses to about 57.5 µM), actives largely listed as inhibitors; 75,000 tested, 0.03% active
# ERK AVP block – blocks ERK signaling stimulated by vasopressin | HEK293-V1b, vasopressin-stimulated pERK AlphaScreen | Potency, µM (top dose mostly 57.5 µM), most hits filed as inhibitors | 72,000 tested, 0.99% active | AID 995; also: nearly all actives have a fitted effect of over 55% in size
#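 Phosphorylated ERK1/2 detected via AlphaScreen bead proximity in lysates of V1b-expressing HEK293 cells given 25 nM vasopressin for 5 min after 30 min compound exposure (37 °C). AC50 from Hill equation; basal DMSO 0%, vasopressin 100%.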
# Caspase-7 inhib – blocks human caspase-7 allosterically or competitively; 75,000 tested, 0.02% active; P55210; Potency, µM (titrated, usually from 57.5 µM), hits mostly inhibitors; recombinant caspase-7, Ac-DEVD-AFC fluorescence rate; active = well fitted inhibition curve with a large enough effect in the main read-out, with a control signal flat, not every such curve was filed as active; inconclusive = small, poorly fitted or top-dose-only effect, or a change in a side signal
# Tau fil binding – binders of human tau filaments | P10636 | recombinant tau filaments, thioflavin S fluorescence, 15 h; filaments grown with octadecylsulfate alongside compound | Potency, µM (highest dose often 57.1 µM) | 71,000 tested, 2% active;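 also: actives lower thioflavin S fluorescence by blocking filaments or displacing dye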
# Target sequence (P10636 whole entry, looked up): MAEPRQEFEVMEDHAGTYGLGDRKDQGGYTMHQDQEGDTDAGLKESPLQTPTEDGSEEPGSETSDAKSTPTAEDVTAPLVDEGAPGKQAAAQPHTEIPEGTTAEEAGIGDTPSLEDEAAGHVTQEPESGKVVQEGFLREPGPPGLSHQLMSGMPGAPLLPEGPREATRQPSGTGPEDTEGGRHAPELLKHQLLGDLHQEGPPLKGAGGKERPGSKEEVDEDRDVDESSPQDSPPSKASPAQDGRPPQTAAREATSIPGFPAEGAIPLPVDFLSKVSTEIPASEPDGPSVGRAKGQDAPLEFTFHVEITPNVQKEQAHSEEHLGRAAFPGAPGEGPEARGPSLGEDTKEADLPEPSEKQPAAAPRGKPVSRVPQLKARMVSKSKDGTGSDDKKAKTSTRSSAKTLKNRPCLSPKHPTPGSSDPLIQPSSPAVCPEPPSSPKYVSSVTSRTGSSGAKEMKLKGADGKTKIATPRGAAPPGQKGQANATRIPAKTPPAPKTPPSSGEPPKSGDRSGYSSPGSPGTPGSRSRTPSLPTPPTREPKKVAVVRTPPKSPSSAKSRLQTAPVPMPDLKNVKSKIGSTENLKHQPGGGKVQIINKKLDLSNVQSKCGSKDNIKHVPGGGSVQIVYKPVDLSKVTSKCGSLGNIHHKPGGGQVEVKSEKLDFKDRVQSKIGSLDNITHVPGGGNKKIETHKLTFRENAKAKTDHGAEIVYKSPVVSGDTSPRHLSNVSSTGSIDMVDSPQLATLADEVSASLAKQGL
#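 His-tagged recombinant human tau (exons 2, 3, 10; 1 uM final) fibrillized with 30 uM sodium octadecylsulfate, 15 h at 37 C, in pH 7.4 HEPES buffer with 10 uM thioflavine S and 5 mM DTT. Reduced ThS fluorescence (450/510 nm) marks activity.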
# 15-hLO inh – inhibitors of human 15-lipoxygenase (ALOX15). purified 15hLO-1, xylenol orange hydroperoxide absorbance. Potency, µM (top dose mostly 57.1 µM), hits mostly inhibitors. 74,000 tested, 1.4% active. AID 887; also: nearly all actives have a fitted effect of over 55% in size
#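 Inhibition is scored from a chromogenic endpoint. After 15 min enzyme-compound contact, arachidonic acid (50 uM final) reacts 6 min with 40 nM 15hLO-1 at room temperature, then Fe-XO reagent is added for 30 min and absorbance ratio recorded.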
# Hits are given with their value; 0 = inactive; ? = inconclusive; - = no result shown; ! = not confirmed by another sample; [ ] = remark or other dose. Hits are enriched below; roughly 3.9% of the tested compounds scored in any of these assays. Unless noted, calls follow the shape of the dose curve; as a rule, active = well fitted curve in the direction sought with a large enough effect; inconclusive = small, poorly fitted or top-dose-only effect, or another doubt; inactive = no such curve, though single readings can be large; an effect the other way counts as inactive or inconclusive.
SMILES,Casp1 inh,ERK AVP block,Caspase-7 inhib,Tau fil binding,15-hLO inh
CN(c1ccc(C(=O)O)cc1)S(=O)(=O)c1ccccc1,0,0,0,0,0
COc1ccc2cc3c(N)c(C(=O)N4CCCC4)sc3nc2c1,0,0,0,20µM,?
COc1c(-c2coc3cc4c(cc3c2=O)CC(OC(C)=O)C(C)(C)O4)ccc2c1C=CC(C)(C)O2 (configuration not stated),0,16µM,0,-,0
COC(=O)[C@@]1(Cc2ccccc2)[C@H]2c3cc(C(=O)N(C)C)n(Cc4ccc(OC)c(OC)c4)c3C[C@H]2CN1C(=O)c1ccccc1,0,0,0,0,-
Cc1cc(N)n2ncc(-c3cccc(Br)c3)c2n1,0,0,0,1.6µM,0[11.4 µM]
CCn1c2ccccc2c2nc3cc(S(=O)(=O)N4CCOCC4)ccc3nc21,?,0,0,25µM,?
CC(C)(C)c1ccccc1OCCCCCNCCO,0,0,0,10µM,0
Oc1ccc(-c2nc(-c3ccc(O)c(O)c3)cs2)cc1,0,?,0,?,1.6µM
Cc1csc(NC(=O)CCCSc2nc3ccccc3s2)n1,0,16µM,0,0,0
O=c1c(-c2cccc(Cl)c2)nc2cncnc2n1-c1ccccc1,0,?,0,0,0
Cc1cc(C)n(-c2nncc(-c3ccccc3)n2)n1,0,0,0,16µM,0
Cc1noc(C)c1-c1nc(NCc2ccccc2)c2ccccc2n1,0,0,0,0,?
COc1c(-c2coc3cc4c(cc3c2=O)CC(O)C(C)(C)O4)ccc2c1C=CC(C)(C)O2 (configuration not stated),0,3.2µM,0,-,0
CCCCCCN(CCCCCC)C(=O)Cc1c(-c2ccc(Cl)cc2)[nH]c2ccc(Cl)cc12,0,0,0,0,0
C#C[C@]1(OC(C)=O)CCC2C3CCC4=CC(=O)CCC4C3CC[C@]21C (some centres not stated),0,?,0,-,0
O=C(c1ncn[nH]1)N1CCN(c2nc(-c3ccccc3)cs2)CC1,0,?,0,0,0
COc1cc(C=O)c([N+](=O)[O-])cc1OC,0,0,0,-,?
c1ccc2c(c1)CCN(c1nc3cc4c(cc3s1)OCO4)C2,0,0,0,0,10µM
COc1cc(C2CC(=O)N3CN(Cc4ccco4)CSC3=C2C#N)ccc1OCc1ccccc1 (configuration not stated),0,?,0,0,6.3µM
COc1cccc(C(=O)NCC(c2cccnc2)N2CCN(c3ccccc3OC)CC2)c1 (configuration not stated),0,-,0,0,12.6µM
O=C(c1cccc(C(=O)N2CCN(c3ccccc3F)CC2)c1)N1CCN(c2ccccc2F)CC1,0,15.8µM,0,0[11.4 µM],0[11.4 µM]
O=C1C(Cl)=C(N2CCOCC2)C(=O)N1c1cccc(Cl)c1,0,?,0,0[11.4 µM],3.98µM
N#CC(C(=O)OC1CCCCC1)c1nc2ccccc2nc1N1CCOCC1 (configuration not stated),0,0,0,0,0
Nc1ncn([C@H]2O[C@@H](CO)[C@@H](O)[C@@H]2O)c(=O)n1,0,0,0,0,0
COc1ccc(Oc2ncc3nc(-c4cccc(C#N)c4)c(=O)n(CCC#N)c3n2)cc1,0,?,0,0,0
SMILES,Casp1 inh,ERK AVP block,Caspase-7 inhib,Tau fil binding,15-hLO inh
CCc1ccc2oc(-c3cccc(NC(=O)c4cccnc4)c3)nc2c1,0,25µM,0,0,0
O=C1c2ccccc2C(=O)N1Cc1ccc2c(c1)OCO2,0,0,0,0,0
COc1cccc(-c2cncnc2NCc2ccccc2)c1,0,20µM,0,0,0
CN(C)c1ncc2nc(CCc3ccccc3)c(=O)n(CCc3ccccc3)c2n1,0,0,0,0,0
O=c1c(O)cc(C2Oc3cc(O)cc(O)c3CC2O)cc2c(C3Oc4cc(O)cc(O)c4CC3O)cc(O)c(O)c12 (configuration not stated),?,0,0,-,?
C=CCNC(=O)c1sc(=S)n(-c2ccc(C(=O)OCC)cc2)c1N,0,0,0,0,?
CCOC(=O)c1cnc2c(C)cccc2c1NCc1ccco1,0,0,0,0,0
Cc1ccc2[nH]c(=O)c(C(c3nnnn3CC3CCCO3)N3CCOCC3)cc2c1 (configuration not stated),0,0,0,0,0
N#Cc1ccc(CN2CC[C@@]3(CCCN(C(=O)c4cnccn4)C3)C2)cc1,0,0,0,0,0
COc1cccc(-c2cc(NCc3cccc(C)c3)ncn2)c1,0,?,0,0,0
COC(=O)[C@@]1(Cc2ccc(OC)cc2)[C@H]2c3cc(C(=O)N4CCCC4)n(CCN4CNCC4=O)c3C[C@H]2CN1C(=O)c1ccccc1,0,0,0,0,-
CCNCCCNCCCCNCCCNCC,0,0,0,0,0
Cc1c(CN(C)C)c2c(n1C)C(=O)c1ccc(Br)cc1-2,0,?,0,2.5µM,0
Cn1c(=O)c2c(nc(CN3CCC(C(N)=O)CC3)n2Cc2c(F)cccc2Cl)n(C)c1=O,0,0,0,0,0
COc1ccc2[nH]cc(CCNc3nc(-c4cccnc4)nc4ccccc34)c2c1,0,0,0,25.1µM,0
COc1cccc2c1C(=O)c1c(O)c3c(c(O)c1C2=O)C[C@@](O)(C(C)=O)C[C@@H]3O[C@H]1C[C@H](N)[C@H](O)[C@H](C)O1,0,?,0,0.13µM,0
O=C(O)c1ccc(Cl)c2c1C1C=CCC1C(c1ccccn1)N2 (configuration not stated),?,?,?,0,16µM
S=C(c1ccc(-c2cc(Cl)ccc2Cl)o1)N1CCOCC1,0,-,0,-,?
CCc1cc(C(C)=O)c(O)cc1OCCCCCC(C)(C)c1nn[nH]n1,0,0,0,-,20µM
O=C(Nc1ccc(-c2noc(COc3ccccc3Cl)n2)cc1)c1ccco1,0,0,0,3.2µM,0
Cc1ccc(CNC(=O)C2CNc3cc(C)ccc3O2)cc1 (configuration not stated),0,0,0,0,0
CC(=O)c1ccc2c(c1)N(CCCN1CCC(CCO)CC1)c1ccccc1S2,0,0,0,4µM,0
CNCCCC12CCC(c3ccccc31)c1ccccc12,0,0,0,15.8µM!,?
CCOc1ccc2nc(NC(=O)c3ccoc3C)sc2c1,0,0,0,0[11.4 µM],3.98µM
CN1CCN(c2cc(-c3ccoc3)ncn2)CC1,0,0,0,0,?
SMILES,Casp1 inh,ERK AVP block,Caspase-7 inhib,Tau fil binding,15-hLO inh
Cc1ccccc1-c1cncnc1NCc1cccs1,0,25.1µM,0,0,0
CCc1ccc(C2C(C#N)=C(N)SC(N)=C2C#N)s1,?,?,?,25µM,10µM
Cn1c(CSCc2ccccc2Cl)nnc1SCC(=O)Nc1nccs1,0,?,0,0,0
CC1CCC2C(=O)N3C(CCC(C)C3c3ccc(-c4ccco4)cc3)C(=O)N2C1c1ccc(-c2ccco2)cc1 (configuration not stated),0[11.5 µM],0[11.5 µM],0[11.5 µM],-,2.5µM
COCCn1c(=O)c(-c2ccc(OC)cc2)nc2cnc(N3CCN(C)CC3)nc21,-,0,?,0,0
CC(C)c1ccc(-c2nnn(CCC(=O)O)n2)cc1,0,0,0,0,1.6µM
COC(=O)[C@@]1(Cc2ccccc2)[C@H]2c3cc(C(=O)N(C)C)n(Cc4ccc(O)c(OC)c4)c3C[C@H]2CN1C(=O)c1ccccc1,0,0,0,0,-
